About 13,000 (27%) of roughly 48,000 compounds showed an effect of 50% or more. Some of the results follow.
test system: Wolbachia pipientis; assay: Anti-Wolbachia Cell-Based Screen; format: functional; parameters: scale not given: in the data most compounds retested in dose-response had high values; settings: 5 µM

SMILES | Percent Effect [%]
COC(=O)N1CCC(NC(=O)CC(C)CCc2ccccc2)CC1 (centres undefined) | 12.69
Cc1csc(CNC(=O)NCC(O)c2ccc(F)cc2F)n1 (centres undefined) | -0.3867
O=C(NCC1CC1)c1nc2c(o1)CN(CC1CC1)C2.O=C(O)C(F)(F)F | -8.922
Cc1nc2n(n1)CC(NCC(=O)NCCC1=CCCCC1)CC2 (centres undefined) | 18.92
N#Cc1ccc(N2CCC(c3nccn3Cc3cscn3)CC2)nc1 | 4.95
Cc1cc(Cl)c(C)c(S(=O)(=O)N2CCN(Cc3ccccn3)CC2)c1Cl | 101.6
CCN(CCn1cccn1)Cc1nc(-c2ccc(C)o2)oc1C | 17.65
O=C(CCS(=O)(=O)c1ccccc1)NC1CCOC2(CCOCC2)C1 (centres undefined) | 92.28
CC(NCc1cnn(C)c1)c1noc(-c2ccc(Cl)cc2)n1 (centres undefined) | 2.096
COC(=O)N1CC(C)=C(C)CN1C(=O)Nc1ccc(Cl)cc1 | 87.33
O=C(c1ccc[nH]1)N(Cc1ccc(O)cc1)CC1CC1 | -7.123
Cc1ccc(-c2nc(C3CCN(C(=O)c4ccnn4C)CC3)no2)cn1 | 110.8
N#CCCN(CC1CCCO1)C(=O)c1ccc(C#N)cc1 (centres undefined) | 122.3
O=C(c1ccco1)N1CCC2(CC1)C(=O)NCCN2CC1CC1 | 0.967
Cc1csc(N2CCN(CC(=O)Nc3nncs3)CC2C)n1 (centres undefined) | 1.073
Cc1nc[nH]c1CN1C[C@@H]2CC[C@H](C1)N(C(=O)CCc1cnn(C)c1)C2 | -6.684
Cc1cnc(N(C)CCCc2cnn(C)c2)nc1N(C)C | 116.9
CC(C(=O)N1CCN(c2ncccn2)CC1)n1cncn1 (centres undefined) | 114.6
O=C(CCn1cncn1)NCC1CCS(=O)(=O)C1 (centres undefined) | 0.07359
CS(=O)(=O)N1C[C@H](C(=O)Nc2cccnc2)[C@@H]2CCO[C@@H]2C1.O=C(O)C(F)(F)F | -6.028
CC(C)(CNC(=O)NCCOc1cccc(F)c1)C(N)=O | -10.47
CC1c2ncc(CNC(=O)C3CC3)n2CCN1CC1CCC1.O=C(O)C(F)(F)F (centres undefined) | 88.49
CCn1cc(CN2CCCn3nc(CCC(=O)NCCO)cc3C2)cn1 | -3.785
Cc1cccnc1NC(=O)C(C)Cn1nc(C(F)(F)F)cc1C (centres undefined) | 5.887
CC(NC(=O)NCc1cccc(N2CCCC2=O)c1)c1ccccc1 (centres undefined) | 10.19

SMILES | Percent Effect [%]
Cc1ncsc1CN1C[C@@H]2COC[C@]2(CNC(=O)c2ccco2)C1.O=C(O)C(F)(F)F | -13.65
Cc1cccc(CN2CCCC(O)(CNCCc3c[nH]cn3)C2=O)c1 (centres undefined) | 23.49
COc1ccccc1CN1CC[C@H]2[C@@H](C1)[C@H](c1ccsc1)CN2C(C)=O | 109
Cc1nc(CNC(C(=O)N2CCOCC2)C(C)C)oc1C (centres undefined) | -5.352
COCCn1cc(NC(=O)NCC2CCN(c3ccccc3)C2)cn1 (centres undefined) | 6.997
CCSCc1nc(O)c2nnn(C3CCN(Cc4ccco4)CC3)c2n1 | 93.96
Cc1cc(CN(C)C(=O)C2CCCN(C(N)=O)C2)no1 (centres undefined) | 12.67
CCC1CN(C(=O)c2cncc(C)c2)CCC(=O)N1Cc1ccccc1 (centres undefined) | -10.11
Cc1cc(CN(C)C(=O)CN2CCCCCC2=O)no1 | 104.9
CC(C)N1CCc2c(C(=O)N3CCOCC3)nn(C)c2C1.O=C(O)C(F)(F)F | 113.7
c1cc(CNCc2cccc3c2OCCO3)cc(Cn2cncn2)c1 | 82.82
CCOc1ccc(NC(=O)Nc2cnc(N3CCOCC3)nc2)cc1 | 2.27
CNC(=O)c1ccccc1-c1ccc(S(C)(=O)=O)cc1 | 101.9
COCCN1CC(C(=O)N(C)Cc2csc(C)n2)CC1=O (centres undefined) | 9.291
O=C(CCN1CCCCC1c1cc2ccccc2[nH]1)N1CCOCC1 (centres undefined) | -12.84
CC(C(=O)NC1CC1)S(=O)(=O)c1cc2c(cc1Cl)OCCO2 (centres undefined) | -15.14
Cl.Cl.OC(CN1CCN(Cc2cccc(F)c2)CC1)C1CC1 (centres undefined) | -1.915
O=C(CCOc1ccc(Br)cc1)N1CCN(c2cnccn2)CC1 | 108.9
CCCC(=O)NC1CCCN(C(=O)c2ccc(C)nc2)C1 (centres undefined) | -3.666
Cc1ncc2c(n1)CN(Cc1nc3c(F)cccc3[nH]1)CC2 | -1.881
Cc1nccn1C1CCCN(C(=O)c2ccc3c(c2)nnn3C)C1 (centres undefined) | -0.6055
CSc1nc2cc(C)n(CC(N)=O)c2c(=O)n1CC(C)C | 0.2317
COc1ccccc1NC(=O)NCC(O)(c1ccccc1)C1CC1 (centres undefined) | 10.27
CSc1ccccc1C(=O)N(C)C1CCCN(CCc2ccccc2)C1 (centres undefined) | -4.554
CCCN(CC(F)F)c1cc(COC)nc2ncnn12 | -12.24

SMILES | Percent Effect [%]
Cn1cnc2c1CCN(CC(=O)NC1CCCCNC1=O)C2 (centres undefined) | 2.624
O=C(COC(=O)Cc1cccs1)NCc1cccc(NC(=O)C2CC2)c1 | 2.841
CC(C)c1cc(N2CCC(CCC(=O)NC3CC3)CC2)n2nccc2n1 | 7.052
Cc1cnn(CCC(=O)N2CCOC(c3nc(C(C)(C)C)n[nH]3)C2)c1 (centres undefined) | 0.508
COc1cccc(CNc2c(C)cnc3c2c(=O)n(C)c(=O)n3C)c1 | -20.05
Cc1cccc(C(C(=O)N(C)Cc2cc(C)no2)N(C)C)c1 (centres undefined) | -11.12
O=C(c1cccnc1)N1CCc2[nH]nc(Nc3ccccc3)c2C1 | 125.3
O=C(c1ccc[nH]1)N1CCCn2c(CN3CCCCC3)nnc2C1 | 104.7
CN(C)C(=O)N1CCN(Cc2cnc(-c3ccsc3)s2)CC1 | -2.871
CCOc1cccc(C2CC(=O)NCc3nc(N4CCCC4)sc32)c1 (centres undefined) | -6.785
CS(=O)(=O)CCOCCNc1ccc2ccc(F)cc2n1 | 5.905
CC(=O)N1CCc2nc(N3CCCC3)nc(C)c2C1 | 96.78
CCc1ccccc1OC1CN(CC2CCOC2)C1 (centres undefined) | 1.155
COc1ccc(CNC(=O)NCc2ccc(C)cc2)cn1 | -5.418
Cc1ccc(C(=O)N2CCC3(CCC(=O)N(CCN(C)C)C3)CC2)nc1 | 13.38
Cc1ccc(CN2CCc3c(CN4CCCC4)n[nH]c3C2)s1.O=C(O)C(F)(F)F.O=C(O)C(F)(F)F | -6.492
Cn1cc(C(=O)N2CCCC(n3cncn3)C2)ccc1=O (centres undefined) | -4.437
Cc1ccc(-c2nc(C(=O)NCC3CCOC3)cs2)cc1 (centres undefined) | 113.2
Cc1nn(CC(=O)NCc2cc3n(n2)CCCN(CC(C)C)C3)cc1Cl | -2.88
CC(CNCC1(S(C)(=O)=O)CCOCC1)c1ccc(F)cc1 (centres undefined) | 6.37
Cc1ccc(S(=O)(=O)NC2CC2)cc1C | 3.676
N#CCCN(C(=O)CN1CCCC1Cc1ccccc1)c1ccccc1 (centres undefined) | 14.76
CC(C)n1cnc(C2CN(C)c3ccc(C(=O)NC4CCCC4)cc32)n1 (centres undefined) | -4.903
COCCN1CCO[C@H]2CN(C(=O)c3cccs3)C[C@H]21.O=C(O)C(F)(F)F | -7.528
COc1ccccc1[C@@H]1CN(CC2CCC2)C[C@H]1C(=O)O | -30.09

SMILES | Percent Effect [%]
Cc1cc(C)n(CC2CCCN2Cc2ncc(C(C)(C)C)o2)n1 (centres undefined) | 98.37
Cc1cc(N)nc(SC2CCN(c3ccccc3)C2=O)n1 (centres undefined) | -22.79
F[C@@H]1CN(CC2CC2)C[C@@H]1OCc1nc2ccccc2o1 | -15.91
CCc1ccccc1NC(=O)NCc1nnc(SC)n1C | 130.1
O=C(CCCc1ccccc1)N1CCCC(n2cncn2)C1 (centres undefined) | 103
O=C(NCC(O)c1cccc(O)c1)C1CCN(C2CCCCC2)CC1 (centres undefined) | -14.15
Cc1cnn(CC2CCCN2Cc2nnc(Cc3ccccc3)o2)c1 (centres undefined) | 6.561
O=C(Nc1cc(-c2ccncc2)no1)C1CCCCC1 | -8.136
COc1ccc(Br)cc1CC(=O)N1CCCC1 | 26.87
CC(=O)NCCc1ccc(C(=O)N2CCCC2c2cnn(C)c2)cc1 (centres undefined) | 2.733
COc1ccc(-c2cccc3c2OC(CN)C3)cc1F (centres undefined) | -8.297
O=C(N[C@@H]1C[C@H]2CC[C@@H]1C2)C1(Oc2ccc(Cl)cc2)CCNCC1 | 5.083
O=C1CC(c2ccncc2)C2(CCN(CCO)CC2)N1 (centres undefined) | -11.83
O=C(Nc1cccnc1)Nc1ccn(CC(F)F)n1 | -6.683
Cc1ncc(CN(C)CC2CCCN2c2cccnn2)s1 (centres undefined) | 0.5019
COCc1cc(CN(C)C(=O)CCC(=O)Nc2cc(C)ccc2F)n[nH]1 | -13.49
Cc1cc(C(=O)O)ccc1NS(=O)(=O)c1c(C)nn(C(C)C)c1C | -9.87
O=C(CC1CCCC1)N1CCCC1c1ccc(CN2CCOCC2)cn1 (centres undefined) | 123.2
CN(C)C1CN(C(=O)Nc2cccc(OC(F)F)c2)C1 | -11.25
COc1ccc(N(C(=O)c2ccc(C)nc2)C(C)C)cc1F | -11.04
O=C(NC1CC1)[C@@]12CCO[C@@H]1CCN(Cc1ccc3c(c1)OCO3)C2.O=C(O)C(F)(F)F | 117
Cc1cc(CNC2CCCN(c3cccnn3)C2)no1 (centres undefined) | 3.501
Cn1cnc(S(=O)(=O)N2CCN(Cc3ccco3)CC2)c1Cl | -3.277
CC(C)N1CC[C@@H]2[C@H](COCC3CC3)CN(C)C(=O)[C@@H]2CC1.O=C(O)C(F)(F)F | -0.4638
